Assay results as given in PubChem BioAssay AID720709 (National Center for Advancing Translational Sciences (NCATS), 2013).
Hit rate of the full screen: of about 360,000 compounds, about 520 (0.14%) were called active. Roughly 3% stayed inconclusive and do not appear here. Calls follow the shape of the dose curve; as a rule, active = well fitted inhibition curve with a large enough effect; inconclusive = small, poorly fitted or top-dose-only effect; inactive = no such curve, though single readings can be large or run the other way. The entries come from a sample that favours actives as a whole. Where a call stands in place of a potency, no number is given.

target: Rap guanine nucleotide exchange factor 3 (Homo sapiens) (UniProt O95398); assay: qHTS for Antagonist of cAMP-regulated guanine nucleotide exchange factor 3 (EPAC1): primary screen; settings: EPAC1 GEF assay, Rap1b-BODIPY-GDP exchange fluorescence; series mostly up to 115 µM; also: nearly all actives have a fitted effect of over 50% in size
Sequence (O95398 whole entry, looked up): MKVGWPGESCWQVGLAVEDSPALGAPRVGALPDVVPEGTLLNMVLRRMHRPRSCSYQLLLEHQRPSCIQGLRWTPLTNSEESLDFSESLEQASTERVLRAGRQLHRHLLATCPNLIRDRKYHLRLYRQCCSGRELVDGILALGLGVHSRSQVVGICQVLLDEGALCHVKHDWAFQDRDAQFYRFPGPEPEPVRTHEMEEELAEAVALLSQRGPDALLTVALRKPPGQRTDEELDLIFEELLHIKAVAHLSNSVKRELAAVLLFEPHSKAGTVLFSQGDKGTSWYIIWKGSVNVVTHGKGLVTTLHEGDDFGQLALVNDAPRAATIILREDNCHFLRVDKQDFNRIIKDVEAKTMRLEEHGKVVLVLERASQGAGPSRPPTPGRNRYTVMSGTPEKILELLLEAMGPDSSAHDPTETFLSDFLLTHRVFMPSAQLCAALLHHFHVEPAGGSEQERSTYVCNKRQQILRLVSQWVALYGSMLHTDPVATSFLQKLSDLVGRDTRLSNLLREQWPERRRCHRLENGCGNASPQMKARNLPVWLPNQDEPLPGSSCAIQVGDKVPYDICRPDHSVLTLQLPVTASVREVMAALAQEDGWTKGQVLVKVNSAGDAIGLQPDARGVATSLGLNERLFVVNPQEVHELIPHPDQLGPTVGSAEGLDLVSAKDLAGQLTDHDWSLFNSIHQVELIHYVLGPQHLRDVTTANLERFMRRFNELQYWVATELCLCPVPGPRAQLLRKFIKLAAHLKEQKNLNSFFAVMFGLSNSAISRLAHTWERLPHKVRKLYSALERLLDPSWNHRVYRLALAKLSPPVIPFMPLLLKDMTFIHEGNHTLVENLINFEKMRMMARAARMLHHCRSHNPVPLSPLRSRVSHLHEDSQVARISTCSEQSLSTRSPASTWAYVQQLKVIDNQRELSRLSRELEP
Text: In multi-cellular eukaryotic organisms, the effects of cAMP are transduced by two ubiquitously-expressed intracellular cAMP receptors, the classic protein kinase A/cAMP-dependent protein kinase (PKA/cAPK) and the more recently discovered exchange protein directly activated by cAMP/cAMP-regulated guanine nucleotide exchange factor (EPAC/cAMP-GEF). Both PKA and EPAC are ubiquitously expressed in all tissues, and an increase in intracellular cAMP levels will lead to the activation of both PKA and EPAC. Therefore, careful dissections of the individual role and relative contribution of EPAC and PKA within the overall cAMP signaling in various model systems are critical for further elucidating the mechanism of cAMP signaling. To date no EPAC-specific antagonists and agonist, as well as isoform-specific agonists have been reported, and developing EPAC-specific pharmacological probes to determine the physiological functions that EPAC play in the overall cAMP-mediated signaling remains a major challenge within the research field. Furthermore, identified regulators of EPAC may lead to new mechanism-based therapeutic strategies specifically targeting the EPAC / cAMP-signaling components as EPAC has been implicated to play important roles in major human pathological conditions such as diabetes, heart disease, and cancer. This qHTS will be used to screen the Molecular Libraries Small Molecule Repository (MLSMR) as a concentration-titration series using the NCGC unique quantitative screening (qHTS) platform to find inhibitors for EPAC1. In addition, this assay will also be used as a counterscreen for the EPAC2 qHTS. This fluorescent based assay is developed and validated for EPAC1 that measures exchange using EPAC effector Rap1 complex with BODIPY-GDP, a GDP analog with a tethered fluorophores. Inhibitors are identified by monitoring the change in fluorescence signal as the exchanged free BODIPY-GDP has a reduced fluorescence compared to Rap1-bound BODIPY-GDP. Decrease in signal (inhibition) is the desired outcome for the EPAC1 antagonist while no activity in this assay is desired for the EPAC2 antagonist counterscreen. de Rooij, J., Zwartkruis, F. J., Verheijen, M. H., Cool, R. H., Nijman, S. M., Wittinghofer, A., and Bos, J.L. (1998) Nature 396, 474-477 [2] Kawasaki, H., Springett, G. M., Mochizuki, N., Toki, S., Nakaya, M., Matsuda, M., Housman, D. E., and Graybiel, A. M. (1998) Science 282, 2275-2279 NIH Chemical Genomics Center [NCGC] NIH Molecular Libraries Probe Centers Network [MLPCN] MLPCN Grant: NS066510 Assay Submitter (PI): Xiaodong Cheng, The University of Texas, Medical Branch
Briefly, three uL of reagents (100 nM EPAC1, 250 nM RAP1B-BODIPY-GDP, 50 uM GDP) were dispensed into a 1536-well Greiner black solid-bottom medium binding assay plate. Controls and test compounds (23 nL) were transferred to the plate via a Kalypsys pin tool equipped with a 1536-pin array. The plates were centrifuged at 1,000 rpm for 15 seconds followed by 5 minute incubation at room temperature. The assay plates were read at 5 minute intervals for 30 minutes in the ViewLux plate reader using 480nm excitation and 540nm emission filters. The results were normalized to the […] positive control ATA and DMSO.
Potency is read from the fitted curve at half-maximal effect.

Compound	Potency
COc1ccc(C2=NN(C(=O)c3ccccc3C(=O)O)C(c3ccccc3O)C2)cc1 (stereo not drawn)	inactive
O=C(OC1CC2CC1[C@H]1CCCCN1C2=O)N1CCOCC1 (stereo partly drawn)	inactive
O=C(NCc1ccccc1)C1c2ccccc2OCC(=O)N1CCCN1CCOCC1 (stereo not drawn)	inactive
O=C(O)CC/C(=C\c1cc2c(cc1Br)OCO2)c1nc2ccccc2s1	inactive
OCCC#Cc1ccc(N2C(c3ccsc3)=Cc3ccc(F)cc3C2c2c[nH]c3ccccc23)cc1 (stereo not drawn)	inactive
CCCCNC(=O)C[C@@H]1C[C@@]2(C(=O)OCC)CCC=C2N(Cc2cccc3ccccc23)C1=O	inactive
COC(=O)C[C@H]1C=C[C@@H](NS(=O)(=O)c2ccc(C)cc2)[C@@H](CO)O1	inactive
CCOC(=O)N1C(=O)C[C@](Sc2ccc(C)cc2)(C(=O)OC)[C@H]1c1ccccc1	inactive
COc1cccc(/C=N/Nc2ccc(S(=O)(=O)Nc3ccccc3C(=O)O)cc2[N+](=O)[O-])c1O	25.1 µM (active)
COc1ccc(N2c3ccccc3CN(Cc3ccccc3)[C@@H](C)[C@H]2Cc2ccc(-c3ccccc3)cc2)cc1	inactive
NC1=CC(=O)C(=O)c2cccnc21	56.2 µM (active)
CCCCNC(=O)OC1CC2CC1[C@H]1CCCCN1C2=O (stereo partly drawn)	inactive
CCCc1nc2ccccc2n1C(C)C(=O)NC(C)(C)C (stereo not drawn)	inactive
CC(C)NC(=O)N1Cc2cc(C(=O)NCC(F)(F)F)nc(-c3cccc(-c4cc5ccccc5o4)c3)c2[C@@H]1CCO	inactive
COc1ccc(CC(N)c2csc(NC(=O)NC(c3ccccc3)c3ccccc3)n2)cc1 (stereo not drawn)	inactive
CC(C)(C)NC(=O)C(CCc1ccccc1)n1c(=O)c(-c2ccccc2)nc2ccccc21 (stereo not drawn)	inactive
CCOC(=O)[C@]12CCCC=C1N(CCC1=CCCCC1)C(=O)[C@H](CC(=O)N1CCN(C(=O)c3ccco3)CC1)C2	inactive
O=C(C(=O)N1CCN(c2ccccc2)CC1)c1ccc2c(c1)OCO2	inactive
COC(=O)C[C@@H]1C=C[C@@H](NS(=O)(=O)c2cccc(OC)c2)[C@@H](CO)O1	inactive
CCOC(=O)[C@]12CCCC=C1N(CCC1=CCCCC1)C(=O)[C@H](CC(=O)N1CCOCC1)C2	inactive

Compound	Potency
CCCCC[C@H](C)N1C[C@@H](COCc2ccccc2)Oc2cc(N3CC[C@@H](N(C)C)C3)ccc2S1(=O)=O	inactive
CCOC(=O)[C@]12CCCC=C1N(Cc1ccc(Cl)cc1Cl)C(=O)[C@H](CC(=O)N1CCCCC1)C2	inactive
CCOc1ccc(C(=O)Nc2ccc(S(=O)(=O)Nc3cc(C)on3)cc2)cc1	inactive
CC(C)C1C(=O)N(Cc2cn(CCC3OCCO3)nn2)CCS(=O)(=O)N1Cc1ccc(-c2ccccc2C(F)(F)F)cc1 (stereo not drawn)	inactive
CCCCCc1c(Cc2ccccc2)ncn1CCc1ccccc1OC	inactive
CCOC(=O)[C@]12CCC=C1N(Cc1cccc3ccccc13)C(=O)[C@H](CC(=O)NCc1cccc(C(F)(F)F)c1)C2	inactive
COc1cccc(/C=C(/CC(=O)Nc2ccc(N3CCOCC3)cc2)c2nc3ccccc3s2)c1	inactive
COc1ccc(OC)c(CN2C(=O)CCC2(C)c2nnnn2Cc2ccccc2)c1 (stereo not drawn)	inactive
CCCCN1C(=O)C(CC(=O)NCc2cccs2)CC(C(=O)N2CCCCCC2)=C1C (stereo not drawn)	inactive
CC(C)(C)CC(=O)Nc1nc(C(N)Cc2ccc(C(F)(F)F)cc2)cs1 (stereo not drawn)	inactive
COC(=O)C[C@@H]1C=C[C@@H](NC(=O)c2cccnc2)[C@@H](CO)O1	inactive
Cc1ccc(S(=O)(=O)N2CCC(=O)N([C@H](COCc3ccccc3)C(C)C)CC2)cc1	inactive
O=S1(=O)CC(N2CCN(CCO)CC2)CN1Cc1cn(Cc2ccc(Cl)cc2)nn1 (stereo not drawn)	inactive
CCC(c1nnnn1-c1ccc2c(c1)OCCO2)N1CCN(c2ccc(C(F)(F)F)cn2)CC1 (stereo not drawn)	inactive
Cc1ccc(S(=O)(=O)NCCC(=O)NNC(=O)C2COc3ccccc3O2)cc1 (stereo not drawn)	inactive
O=C1Nc2ccccc2-n2nnnc2C1N1CCN(c2cccc(C(F)(F)F)n2)CC1 (stereo not drawn)	inactive
Nc1[nH]c(C(=O)c2ccccc2)c(-c2ccc(Br)cc2)c1C(=O)NC1CC1	inactive
O=C(C[C@H]1CC[C@H]2[C@@H](COC[C@H](O)CN2C(=O)c2ccccn2)O1)N1CCN(c2ccccc2)CC1	inactive
CCOC(=O)c1ccc(-c2ccc3ncnc(N(C)Cc4sccc4C)c3c2)o1	inactive
O=C(NCc1ccccc1)C1c2ccccc2OCC(=O)N1C1CC1 (stereo not drawn)	inactive

Compound	Potency
C=C1C(=O)OC2C1CCC(C)=CCCC1(C)OC21 (stereo not drawn)	inactive
CC1(C(=O)Nc2ccc3c(c2)OCCO3)CSCC(=O)N1CCOc1ccccc1 (stereo not drawn)	inactive
CCCCc1c(-c2ccc(Cl)cc2)ncn1CCc1ccccc1OC	inactive
N#Cc1ccc(C(C(=O)NCc2ccccc2)n2c(=O)c(-c3ccco3)nc3ccccc32)cc1 (stereo not drawn)	inactive
CCC(CC)C(C(=O)NC1CCCC1)N1CCN(c2cc(C)nc3ccccc23)CC1 (stereo not drawn)	inactive
COC(=O)C1(C(=O)OC)C[C@H](c2ccccc2)N(Cc2ccccc2OC)[C@@H]1c1ccccc1	inactive
CC(=O)C[C@@H]1OC[C@H](CO)N1S(=O)(=O)c1ccc(C)cc1	inactive
O=C1Nc2ccccc2NC(c2ccc3c(c2)OCO3)=C1N(Cc1ccc(F)cc1)C(=O)c1ccco1	inactive
CCOc1ccc(CCN2C(=S)N([C@@H](CC(C)C)CN3CCC[C@@H]3CN3C(=S)NC[C@@H]3Cc3ccc(O)cc3)C[C@@H]2Cc2ccc(O)cc2)cc1	inactive
Cn1cnc(S(=O)(=O)N2C[C@@H](O)COC[C@@H]3O[C@H](CC(=O)NC4CCC4)CC[C@H]32)c1	inactive
COc1ccc(C(C#N)=C2C=CC(=NO)c3ccccc32)cc1	inactive
CO[C@@H]1CN(C)C(=O)c2cc(NC(=O)Nc3cc(F)ccc3F)ccc2OC[C@H](C)N(C(=O)c2ccccn2)C[C@@H]1C	inactive
Fc1cccc(Cc2c(-c3cccc(Cl)c3)nc3ccc(Br)cn23)c1	inactive
CCC(C)Cn1c(O)cc2nn(-c3nc4ccccc4s3)c(=O)c-2c1C (stereo not drawn)	50.1 µM (active)
CCC(C(=O)Nc1c(C)cccc1C)n1c(-c2cc(C)cs2)nc2ccccc21 (stereo not drawn)	inactive
CCOC(=O)N1CCN(C(=O)C[C@@H]2C[C@@]3(C(=O)OC)CC(C)(C)CC=C3N(Cc3ccco3)C2=O)CC1	inactive
CCCCCCN1CCN(C2CN(Cc3cn(CCCCCC)nn3)S(=O)(=O)C2)CC1 (stereo not drawn)	inactive
COc1cccc(-c2nc3nc(C)cc(C)n3c2NC2CCCCC2)c1	inactive
